This passage reports PBM binding z-score results from the supplement of paper PMC6555819.

Common to all, as to assay: PBM binding z-score (relative to random genomic background probes); higher = stronger binding; sequences stand for … in GC…GCGATTGACAGCGTAGAATGAAGG
In experiment [1] the test system is RARb homodimer (NR concentration 270 nM). An outline of the steps:
(§1)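 Regression normalization was applied to scanned fluorescence from custom Agilent 4×180K protein-binding microarrays. Before scanning, arrays were incubated 1 h with ligand-free nuclear receptor dimers, and binding was detected with antibodies against each partner (one per run). Binding z-scores use the random background probes as reference.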

In experiment [2] the test system is RARg:RXRa (NR concentration 270 nM, RXRa partner concentration 90 nM). An outline of the steps:
as §1

Experiment [3] has as its system RARg homodimer (NR concentration 270 nM). In a few lines:
as §1

In experiment [4] the test system is RXRa DBDmut IVT, anti-RXR (DBD mutation: RXRa K156A/R161A, NR concentration 90 nM). An outline of the steps:
as §1

Experiment [5] deals with RXRa homodimer (NR concentration 180 nM). In a few lines:
as §1

Experiment [6] has as its system THRa:RXRa (NR concentration 90 nM, RXRa partner concentration 90 nM). In a few lines:
as §1

For experiment [7], the system named is THRa homodimer (NR concentration 90 nM). In a few lines: as §1
Experiment [8] relates to VDR:RXRa (NR concentration 270 nM, RXRa partner concentration 90 nM). An outline of the steps:
as §1

Experiment [9] deals with VDR homodimer (NR concentration 270 nM). In a few lines: as §1

In the case of CGTCCAAGGTCAGCAGGACAGTGAAAGCGACGTG, the PBM binding z-score in experiment [1] came to 3.89; in [2], 5.05; in experiment [3], 6.09; in experiment [4] it was 2.33; in experiment [5], 3.68; in experiment [6], 3.72. Besides, the PBM binding z-score is 1.9 in experiment [7], 2.42 in [8] and 0.589 in experiment [9].
As to CGTCCAAGGTCAATGCTACGTCAGTGAAAGCATT, the PBM binding z-score in [1] was 4.04; in experiment [2], 5.67; in experiment [3], 6.18; in experiment [4], 3.58; in experiment [5] it was 4.83; in [6] it was 3.53. The PBM binding z-score worked out at 1.75 in [7], 3.53 in experiment [8] and 2.18 in [9].
In the case of AGGACGAGGGCAATGAGTTGATAGCACGGGTGGC, the PBM binding z-score came to 1.44 in experiment [1]; 1.21 in experiment [2]; 1.88 in [3]; 2.22 in [4]; 0.924 in experiment [5]; 1.08 in experiment [6]. Moreover, the PBM binding z-score in [7] was 0.181; in experiment [8] it was 5.11; in experiment [9] it was 3.41.
Turning to CAAACTTGGTCACAGAGGTCAAAGTCCGTGCGTA, the PBM binding z-score was found to be 4.73 in experiment [1]; 5.89 in [2]; 5.25 in experiment [3]; 2.34 in [4]; 6.56 in experiment [5]; 3.98 in experiment [6]. Further, the values for the PBM binding z-score in experiment [7], in [8] and in experiment [9] were 1.36, 6.59 and 4.8, respectively.
As to CGTCCAAGGTCATAGGAGGTCAGTGATGACAGAT, the PBM binding z-score was 5.33 in experiment [1]; 6.66 in experiment [2]; 6.93 in [3]; 3.97 in experiment [4]; 6.5 in experiment [5]; 5.4 in experiment [6]. In addition, the PBM binding z-score is 3.25 in experiment [7], 6.43 in [8] and 4.59 in experiment [9].
Consider CTCGAAAGGTCGCTTGAGGTGAGTATACGGATAA, for which the PBM binding z-score in experiment [1] is 2.86; in experiment [2] it was 3.95; in experiment [3], 3.9; in experiment [4] it was 1.89; in experiment [5], 3.66; in experiment [6] it was 5.16. The figures for the PBM binding z-score in [7], in experiment [8] and in experiment [9] were 1.09, 3.4 and 0.912, respectively.
Take ACAGACAGGTGATGAAGGTAACTCACGCTATCAT: the PBM binding z-score in experiment [1] was 0.275; in experiment [2], 0.28; in experiment [3], 0.546; in experiment [4], -0.0205; in experiment [5], 0.483; in experiment [6], 0.491. The results for the PBM binding z-score in experiment [7], in experiment [8] and in experiment [9] were -0.113, 0.327 and 0.0793, respectively.
Turning to GGAACGAGGGCATTCGAGTCGATAGCATGGCGAT, the PBM binding z-score in experiment [1] came to 0.222; in experiment [2], 1.01; in experiment [3], 1.35; in experiment [4], 3.2; in experiment [5], 0.622; in experiment [6], 2.5. The PBM binding z-score was -0.885 in [7], 1.99 in [8] and 1.87 in experiment [9].
As for CCTCCAAGGTCAAAGGTCAGTGAAGAGATGACGG, the PBM binding z-score in experiment [1] amounted to 5.51; in [2], 8.61; in experiment [3], 7.7; in experiment [4], 3.97; in experiment [5], 10; in experiment [6], 4.65. Moreover, the PBM binding z-score in [7] was 2.63; in [8], 6.52; in experiment [9], 3.92.
On to CGTACAAGGTCAGCAGGTCAGTGAAAGCGACGTG, for which the PBM binding z-score in [1] came to 5.11; in experiment [2], 6.42; in experiment [3], 6.72; in experiment [4], 3.07; in [5] it was 5.36; in [6] it was 3.93. Moreover, the PBM binding z-score was determined as 2.42 in experiment [7], 4.16 in [8] and 1.68 in [9].
As for TCTCGTAGATCAAAGGTTAAGAAAGCCGAAGCCT, the PBM binding z-score in experiment [1] was 1.36; in experiment [2], 1.65; in experiment [3], 0.587; in experiment [4] it was 0.764; in [5], 2.94; in [6], 1.14. Also, the PBM binding z-score is -0.441 in experiment [7], 1.24 in [8] and 0.265 in experiment [9].
TCTTGTAGATCAATAGAGGTTAAGCAAGTGCGCT: the PBM binding z-score in experiment [1] came to 1.25; in [2] it was 0.719; in experiment [3], 0.343; in [4], 0.564; in [5] it was 1.32; in experiment [6], 2.68. Besides, the PBM binding z-score was -0.555 in experiment [7], 2.4 in experiment [8] and 0.376 in experiment [9].
